Data taken from PubChem BioAssay AID740 (SRMLSC, 2007).
In all, about 96,000 compounds went through this assay and about 65 (0.07%) were called active. This is one part of a sample in which actives are shown more often than they occur. Unmarked numbers belong to inactive results. No stated cut-off is given here; in the data, active means inhibition above about 25%; inactive means the rest.

experiment: unspecified inhibition readout at 50 µM (AID 740); conditions: unspecified screen; stronger effect = higher value

Row | Compound | inhibition
1 | COc1ccc(S(=O)(=O)Nc2ccc(F)cc2)cc1N(C)S(=O)(=O)c1ccc(Cl)cc1 | inactive
2 | C=CCN(c1ccc(C(=O)N2CCCC2)cc1)S(C)(=O)=O | inactive
3 | CC(=O)Nc1ccc(Nc2ncnc3c2cnn3-c2ccccc2)cc1 | 38.2% (active)
4 | O=C(CC(c1ccccc1)c1ccccc1)Nc1ccc(Cl)cn1 | inactive
5 | CN1c2ccsc2C(O)=C(C(=O)Nc2ccccc2)S1(=O)=O | 26.4% (active)
6 | O=C(c1cnn2c(C(F)(F)F)cc(-c3ccccc3)nc12)N1CCC2(CC1)OCCO2 | 1.61%
7 | CC(NC(=O)C1CCCN1S(=O)(=O)c1cccc2cccnc12)c1ccccc1 (stereo unspecified) | 3.39%
8 | O=C(NCc1cccs1)c1ccc(N2CCCCC2)nc1 | 26% (active)
9 | CCOC(=O)c1cnn(-c2ccccc2)c1-n1cccc1C(=O)C(=O)Nc1ccccc1 | inactive
10 | CCc1c(C)[nH]c2nc3ccccc3n2c1=O | 1.48%
11 | Cc1ccc(NC(=S)C2=C(O)c3sccc3N(C)S2(=O)=O)cc1 | 52.4% (active)
12 | CCSc1nnc(-c2ccc(Cl)cc2Cl)o1 | 1.81%
13 | Cc1nc2scc(-c3ccco3)c2c(=O)n1/N=C/N(C)C | 25.3% (active)
14 | Cc1ccn2c(NC(=O)c3ccccc3)c(-c3cccs3)nc2c1 | inactive
15 | CCCCN(CC)CCNc1c(N2CCN(C(=O)OCC)CC2)c(=O)c1=O | inactive
16 | O=C(c1cc(-c2ccc(Cl)cc2)n(-c2cc(Cl)ccc2Cl)n1)N1CCOCC1 | 2.27%
17 | O=c1[nH]nc(Sc2ncnc3sccc23)n1CCc1ccccc1 | 9.99%
18 | COc1ccc(NC(=O)CN2CCCC(C)C2)c([N+](=O)[O-])c1 (stereo unspecified) | 0.73%
19 | COc1ccc(C(=O)OCC(=O)Nc2ccc(OC(F)F)cc2)c(OC)c1 | inactive
20 | CCC1(c2cccc(Cl)c2)NC(=O)N(Cc2cc(C(=O)OC)c(C)o2)C1=O (stereo unspecified) | inactive
21 | CCOC(=O)c1cnc(SCC(=O)N2CCc3ccccc32)nc1N | inactive
22 | Cc1ccc(CNC(=O)CCS(=O)(=O)c2cccc3nsnc23)cc1 | 0.45%

Row | Compound | inhibition
23 | O=C(Nc1ccc(-c2nnc(-c3ccco3)o2)cc1)C(c1ccccc1)c1ccccc1 | 0.04%
24 | O=C(NCCN1CCOCC1)N1c2ccccc2Sc2ccccc21 | 0.23%
25 | CCOC(=O)C1=C(C)Nc2nc(SC)nn2C1c1ccc(C(=O)OC)cc1 (stereo unspecified) | 0.25%
26 | CCc1c(C)nc2[nH]nc(-c3ccccc3C)n2c1=O | 36.2% (active)
27 | CCC(NS(=O)(=O)c1ccc(OC)cc1)C(=O)NCCC1=CCCCC1 (stereo unspecified) | 0.42%
28 | Cn1nc([N+](=O)[O-])nc1Sc1ccc(C(C)(C)C)cc1 | 9.59%
29 | O=C(Nc1c(-c2ccccc2)nc2sccn12)c1ccccc1 | 48.5% (active)
30 | CCC1CCCCN1C(=O)Nc1ccc(F)cc1 (stereo unspecified) | 0.1%
31 | NC1C2CN(c3nc4c(cc3F)c(=O)c(C(=O)O)cn4-c3ccc(F)cc3F)CC12 (stereo unspecified) | 27.2% (active)
32 | COc1ccc(C2NC(=S)NC3=C2CCc2cc(OC)ccc23)cc1 (stereo unspecified) | inactive
33 | COC(=O)c1sc(S(=O)(=O)N2CCN(c3ccccc3)CC2)c(C(=O)OC)c1C | 1.69%
34 | O=C(O)CCS(=O)(=O)c1nc(-c2cccs2)cc(C(F)(F)F)n1 | inactive
35 | C=CCn1c(-c2cccn(Cc3cccc(Cl)c3)c2=O)n[nH]c1=S | 0.13%
36 | COc1ccc(S(=O)(=O)Nc2ccc(C)cc2)cc1N(C)S(=O)(=O)c1ccc(Cl)cc1 | inactive
37 | COc1ccc(-c2cc(C(F)(F)F)nc(SCCC(=O)Nc3cc(C)on3)n2)cc1 | inactive
38 | CC(C)c1ccc(C(=O)N(c2ccccn2)C(C)c2ccco2)cc1 (stereo unspecified) | 4.01%
39 | CC(C)(C)c1ccc(S(=O)(=O)n2c(CN3CCOCC3)nc3ccccc32)cc1 | 0.34%
40 | CCCN(CCC)C(=O)Cn1c(=O)n(CCCCC(=O)NC2CCCC2)c(=O)c2ccccc21 | 0.15%
41 | CCc1c(C)nc2[nH]nc(NC(=O)C(F)(F)F)n2c1=O | 1.45%
42 | Cc1ccc(S(=O)(=O)N(CC(=O)NC2CCCCCC2)c2ccccc2F)cc1 | inactive
43 | CC(c1ccco1)N(C(=O)Nc1ccc(Cl)cc1)c1ccccn1 (stereo unspecified) | inactive
44 | CC(NC(=O)c1ccc(S(=O)(=O)N(C)C)cc1)c1ccccc1 (stereo unspecified) | 26.5% (active)

Row | Compound | inhibition
45 | CCCCCC(O)CCc1n[nH]c(=S)n1-c1ccccc1 (stereo unspecified) | inactive
46 | Cc1cc(C(=O)OCC(=O)Nc2ccc(S(=O)(=O)N3CCOCC3)cc2)c(C)o1 | inactive
47 | CC(C)(C)OC(=O)NCCc1nnc(SCc2ccc(Cl)cc2Cl)o1 | 4.81%
48 | Cc1cc2oc(C(=O)Nc3cccnc3)c(C)c2cc1C | inactive
49 | Cn1nc(C(=O)Nc2c(-c3ccccc3)nc3sccn23)c2ccccc2c1=O | 2.2%
50 | COc1ccccc1-c1nnc(Sc2nc([N+](=O)[O-])nn2C)o1 | inactive
51 | Cc1c(NC(=O)c2ccc(F)cc2)c(=O)n(-c2ccccc2)n1C | inactive
52 | Cc1noc(C)c1CSc1nc2sc(C)c(C)c2c(=O)n1-c1ccccc1 | 6.13%
53 | Cc1ccc(-c2nnc3ccc(SCC(=O)NCc4ccco4)nn23)cc1 | 2.76%
54 | COc1ccc(C(=O)CSc2nc(C)cc(=O)[nH]2)cc1 | inactive
55 | Cc1noc(C)c1CSc1nc2sc(C)c(C)c2c(=O)n1C1CCCC1 | 25.2% (active)
56 | Cc1ccc(CSc2nnc(-c3cccnc3)o2)cc1 | inactive
57 | O=C(Nc1ccc(Cl)cc1)N1CCCC1 | inactive
58 | Cc1ccc(NC(=O)C2=C(O)c3sccc3N(C)S2(=O)=O)cc1 | 1.91%
59 | Cc1c(NC(=O)c2cccc(F)c2)c(=O)n(-c2ccccc2)n1C | inactive
60 | CNS(=O)(=O)c1cccc(C(=O)Nc2cccc(Cl)c2)c1 | inactive
61 | COc1ccc(CCN(Cc2cc3cc(C)c(C)cc3nc2Cl)C(=O)C2CC2)cc1 | inactive
62 | COc1ccc2nnc(-c3ccccc3)n2n1 | 1.04%
63 | CCCCOc1cccc(NC(=O)CSc2nccn2C)c1 | inactive
64 | C=CCn1c(SCc2c(C)noc2C)nc2sc(C)c(C)c2c1=O | 11.3%
65 | Cc1sc2nc3c4ccccc4c(NCc4ccco4)nn3c(=O)c2c1C | 26.7% (active)
66 | NC(=O)C1(N2CCCCC2)CCN(C(=O)CSc2nc(C(F)(F)F)cc(=O)[nH]2)CC1 | 1.15%

Row | Compound | inhibition
67 | COc1ccccc1Cn1c(=O)[nH]c2cccnc21 | inactive
68 | N#Cc1ccccc1NC(=O)COC(=O)c1ccc2c(c1)OCCO2 | inactive
69 | CCN(CC)CCNc1ncnc2c1sc1nc(N3CCOCC3)c3c(c12)CC(C)(C)SC3 | inactive
70 | CS(=O)(=O)c1nc(-c2cccs2)cc(C(F)(F)F)n1 | 26.1% (active)
71 | O=C1CCCN1CCCNc1ccc(S(=O)(=O)N2CCCCC2)cn1 | 0.14%
72 | Cc1ccc(NC(=O)c2noc3c2CCc2ccccc2-3)cc1 | inactive
73 | COc1ccccc1NC(=O)C1CC(=O)OC1c1ccccc1 (stereo unspecified) | inactive
74 | CCNc1nnc(-c2ccccc2OC)s1 | inactive
75 | O=C(O)c1cccc(COCC(F)(F)C(F)F)c1 | inactive
76 | CCn1c(N2CCN(CC(=O)c3c[nH]c4ccccc34)CC2)nc2c1c(=O)[nH]c(=O)n2C | 0.91%
77 | O=C1CC(C(=O)Nc2ccccc2)C2(CCCCC2)O1 (stereo unspecified) | 1.6%
78 | O=C(c1ccco1)N1CCN(c2cc(C(F)(F)F)nc3ncnn23)CC1 | 1.54%
79 | Cc1cccc(NC(=O)Cc2cccs2)n1 | 0.37%
80 | CN1C(=O)c2cccc3c(S(=O)(=O)Nc4ccccn4)ccc1c23 | 3.37%
81 | NS(=O)(=O)c1ccc(CCNC(=O)[C@@H]2CCCN2S(=O)(=O)c2ccccc2F)cc1 | 0.35%
82 | O=S(=O)(/C=C/c1ccccc1)n1cnc2ccccc21 | 0.11%
83 | CN(C)CCNc1ncnc2c1sc1nc(N3CCOCC3)c3c(c12)CC(C)(C)SC3 | inactive
84 | O=C(NCCc1cccs1)C1CC(c2ccc([N+](=O)[O-])cc2)=NO1 (stereo unspecified) | 1.33%
85 | CC(C)NC(=O)CSc1nnc2sc3ccccc3n12 | 29.1% (active)
86 | CC(C)(C)OC(=O)N[C@@H](Cc1ccccc1)c1nnc(SCC(=O)O)o1 | 0.84%
87 | O=C(Nc1ccccc1-c1ccccc1)c1ccc(NC(=O)c2ccco2)cc1 | 61.8% (active)
88 | COc1ccc(-c2noc(CCN3C(=O)c4ccccc4C3=O)n2)cc1OC | 0.08%

Row | Compound | inhibition
89 | O=C(NC1CCCC1)C1(c2ccccc2)CCN(S(=O)(=O)c2ccccc2)CC1 | 1.06%
90 | CCC(Oc1ccccc1)C(=O)Nc1ccc(-c2nnc(-c3ccco3)o2)cc1 (stereo unspecified) | 28.2% (active)
91 | Cn1cnnc1SCC(=O)c1ccc2c(c1)CCCC2 | 1.31%
92 | O=C(COC(=O)C(Cc1ccccc1)NC(=O)c1ccco1)NC1CC1 (stereo unspecified) | 2.73%
93 | C=CCNC(=S)Nc1cccc2ccccc12 | 0.02%
94 | CCc1c(C)nc2[nH]nc(-c3ccccc3)n2c1=O | 39.6% (active)
95 | COc1ccc(C2NC(=O)NC3=C2CCc2ccccc23)cc1 (stereo unspecified) | 66.1% (active)
96 | CSc1nnc(-c2ccc(Cl)cc2Cl)o1 | 7.66%
97 | COC(=O)c1ccc(C2NC(=S)N(c3ccccc3)C(C)=C2C(=O)Nc2ccccc2OC)cc1 (stereo unspecified) | inactive
98 | Cc1cc(C)n(-c2nc(SCCN(C)C)c3c4c(sc3n2)CCCC4)n1 | inactive
99 | Cc1cc(C)n(S(=O)(=O)/C=C/c2ccccc2)n1 | 40.1% (active)
100 | c1ccc(OCc2nnc3sc(C4COc5ccccc5O4)nn23)cc1 (stereo unspecified) | inactive
101 | Cc1cccc(NC(=O)C2CC(=O)OC23CCCCC3)c1 (stereo unspecified) | 41.1% (active)
102 | Cc1cc(NC(=O)c2noc3c2CCc2ccccc2-3)no1 | inactive
103 | COc1cccc(NS(=O)(=O)c2ccc3[nH]cc(C(=O)NCCC(C)C)c(=O)c3c2)c1 | 1.2%
104 | CC1(C)Cc2c(c(N3CCOCC3)nc3sc4c(NN)ncnc4c23)CS1 | 27.3% (active)
105 | O=C(CSc1ncccc1C(=O)O)NCCC1=CCCCC1 | inactive
106 | CCCCn1c(=O)c(C(=O)Nc2cnccn2)c(O)c2ccccc21 | 1.68%
